High-throughput results: PubChem BioAssay, several laboratories
A selection: hits, their analogues and other compounds. The true share with any hit is near 0.98%.
UGM FP inh = M. tuberculosis UGM enzyme inhibitors, primary screen, biochemical, fluorescence polarization, single point | inhibition, % at 10 µM | hit rate 0.06% among 320,000 | purified UGM, fluorescence polarization probe displacement; in the data active = inhibition above about 10%, passing the limit was not always enough
Rv3671c inh = Rv3671c serine protease inhibitors, primary screen, biochemical, fluorescence polarization, M. tuberculosis H37Rv; P9WHR9; inhibition, % at 5.96 µM; hit rate 0.048% among 320,000; AID 2606, 2010; in the data active = inhibition above about 38%;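 also: extracellular domain of Rv3671c used as enzyme; 0% = enzyme with DMSO and 100% = no enzyme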
Target sequence (P9WHR9 whole entry, looked up, the tested form may be a part): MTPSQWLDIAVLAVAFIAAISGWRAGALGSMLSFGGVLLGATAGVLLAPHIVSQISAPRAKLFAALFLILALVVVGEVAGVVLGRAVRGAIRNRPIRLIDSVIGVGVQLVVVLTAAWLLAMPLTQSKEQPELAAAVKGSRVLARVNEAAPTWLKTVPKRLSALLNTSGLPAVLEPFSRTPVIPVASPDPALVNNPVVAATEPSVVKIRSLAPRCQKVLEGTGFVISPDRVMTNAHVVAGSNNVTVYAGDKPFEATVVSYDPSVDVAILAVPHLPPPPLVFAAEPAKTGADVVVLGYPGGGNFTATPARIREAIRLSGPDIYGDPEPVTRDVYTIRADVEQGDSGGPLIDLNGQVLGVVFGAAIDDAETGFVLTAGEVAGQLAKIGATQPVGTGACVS
FadD28 binding = inhibitors of FadD28 bisubstrate probe binding, primary screen, biochemical, fluorescence polarization, single point; hit rate 0.22% among 360,000; inhibition, % at 12.5 µM; Mycobacterium tuberculosis FadD28 fatty-acid-AMP ligase; in the data active = inhibition above about 8.5%, passing the limit was not always enough
PfHsp40 yeast = rescue of yeast from PfHsp40 toxicity, primary screen, S. cerevisiae, ATP luminescence | S. cerevisiae expressing PfHsp40, growth rescue | growth rescue, % at 12.5 µM | hit rate 0.68% among 340,000 | AID 504582, 2011; in the data active = growth rescue above about 28%, passing the limit was not always enough;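 also: yeast W303a lacking pdr1 and pdr3 grown in galactose medium; growth measured after three days at 30 °C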
Y pestis TopoI = Yersinia pestis topoisomerase I inhibitors, primary screen, biochemical, cleavage product accumulation, plate reader, single point; DNA topoisomerase I (Yersinia pestis CO92); Y. pestis Topo-I cleavage product accumulation; activity, % at 10 µM; hit rate 0.064% among 360,000; AID 504884, 2011; in the data active = activity above about 50%, passing the limit was not always enough
Mtb bLac sens = beta-lactam sensitization of Mtb H37Rv, H37Rv. M. tuberculosis H37Rv growth with meropenem, percent inhibition. inhibition, % at 25 µM. hit rate 0.27% among 330,000; call rule not given here;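 also: growth measured after seven days incubation then overnight dye step; 0% = bacteria only wells and 100% = bacteria with antibiotic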
* = called active by the depositor; · = no result shown.

SMILES | UGM FP inh | Rv3671c inh | FadD28 binding | PfHsp40 yeast | Y pestis TopoI | Mtb bLac sens
COCCCNC(=O)Cn1cc(/C=C(\C#N)C(=O)NC2CCCC2)c2ccccc21 | -1.6 | -7.7 | 1.8 | -0.3 | -5.3 | 6.2
CCC1(CC)C(=O)NC(=Nc2cccc(C(F)(F)F)c2)NC1=O | -4.9 | -2.9 | -1.6 | 110.6* | 5.1 | -18.9
COCCNC(=O)C1(C)CCCN(C(=O)c2cc(C)on2)C1 (configuration not stated) | · | · | -3.6 | · | 6.3 | ·
Cn1c(/C(C#N)=C/c2cccc(O)c2)nc2ccccc21 | -1.9 | 1.4 | -2.5 | -0.8 | 5.3 | 4.4
Cc1ccccc1C(=O)NNC(=S)Nc1cccc(C(F)(F)F)c1 | · | 4.8 | -2.8 | 12.7 | -0.9 | -5.1
Cc1[nH]n(C(N)=S)c(=O)c1N=Nc1ccc2ccccc2c1 | · | · | 2.6 | 54.9* | 0.8 | ·
O=C(O)c1cc(-c2ccc(/C=C3\NC(=O)N(c4ccccc4)C3=O)o2)ccc1Cl | -0.3 | -3.5 | 1.7 | -0.1 | -7.1 | 10.9
C[C@@H]1CN([C@H](C)CO)C(=O)c2cc(C#C[C@@H](C)O)cnc2O[C@H]1CN(C)C(=O)c1ccc(F)cc1 | · | · | -0.7 | · | 7.8 | ·
S=C(Nc1ccc(OCc2ccccc2)cc1)Nc1cccc(Cl)c1Cl | -1.4 | 2.9 | 0.2 | 67.3* | 8.8 | 26.5
COc1ccc2oc(C(=O)N(C)Cc3ccc4c(c3)OCCO4)c(C)c2c1 | -0.4 | -7.0 | -4.0 | -1.8 | 1.4 | 19.5
CC1=C(C(N)=O)C(c2cccnc2)n2nc(-c3cccc(Cl)c3)nc2N1 (configuration not stated) | -0.2 | -0.8 | -4.8 | 1.1 | -1.5 | 5.4
CCn1nccc1NC(=O)c1csc([C@@H]2O[C@H](CO)[C@H](O)[C@H](O)[C@H]2O)n1 | · | · | -0.1 | · | 9.8 | ·
O=C(NC1CCCC1)c1sc(=S)n2c1[nH]c(=O)c1ccccc12 | 0.5 | 4.0 | 28.8* | -1.6 | 7.0 | 5.2
COc1ccc2oc(C(=O)OCC(=O)c3ccc4c(c3)OCCO4)c(C)c2c1 | -1.2 | 1.6 | -1.3 | 72.3* | -1.4 | 4.2
OC(Cc1ccccc1Br)c1ncc(-c2ccc(Cl)cc2)[nH]1 (configuration not stated) | · | · | -0.5 | · | -3.5 | ·
O=C1CN(CC(=O)N2CCCCC2)c2ccccc2O1 | 2.7 | -5.0 | -2.8 | 124.6* | -5.1 | 97.9
CCn1c(CNc2ccc(Cl)cc2)nnc1SCc1ccccc1 | 2.4 | -6.3 | -3.3 | 119.7* | 12.3 | -3.3
COc1cc(/C=C2/C(=O)NN(c3ccc(Cl)cc3)C2=O)ccc1OC(=O)c1ccco1 | 1.9 | 0.8 | 9.3* | 11.6 | -5.3 | 100.0
CCCCCCCCCCCCCCCC(O)C(N)CO (configuration not stated) | -1.1 | 9.7 | 48.7* | 1.5 | 2.6 | 15.1
CC(=O)Nc1ccc(C(=O)NNS(=O)(=O)c2ccc(C)cc2)cc1 | 0.7 | -12.5 | -1.5 | -0.2 | 2.0 | -0.4
O=C(COC(=O)CN1C(=O)NC2(CCCC2)C1=O)NCc1ccc(Cl)cc1Cl | 11.2* | -1.2 | -2.6 | -0.5 | -4.3 | -8.3
O=C1c2cccc3c(N4CCCCC4)ccc(c23)C(=O)N1c1ccccn1 | 10.5* | -2.7 | -0.3 | 1.2 | 4.3 | ·
O=C(c1ccccc1F)N1CCN(S(=O)(=O)c2ccc3ccccc3c2)CC1 | 1.1 | -2.2 | -3.0 | 30.4* | 29.0 | 6.7
O=C(NCCO)c1ccc2nc(-c3ccco3)c(-c3ccco3)nc2c1 | -0.4 | 8.9 | 12.9* | 0.4 | -13.6 | 5.1
COc1cc(C2(c3ccc(O)c(OC)c3)C(=O)N(C)c3ccc(Br)cc32)ccc1O | 2.1 | 1.5 | 0.7 | 1.9 | -8.7 | -2.5
SMILES | UGM FP inh | Rv3671c inh | FadD28 binding | PfHsp40 yeast | Y pestis TopoI | Mtb bLac sens
CCCCCCCCC(c1nc2ccccc2[nH]1)N1CCN=C(c2ccccc2)C1=O (configuration not stated) | · | · | -1.2 | · | · | ·
O=C(NCCSc1ccc(Cl)cc1)c1ccc(CN2CCOCC2)cc1 | 2.1 | 0.8 | -1.6 | 0.0 | 13.8 | 1.5
CC1(C(=O)NS(=O)(=O)c2cccc(OC(F)F)c2)CCN1C(=O)Cc1cccs1 (configuration not stated) | · | · | -3.4 | · | -4.5 | ·
O=C(O)CC(Cc1ccc(Cl)cc1)C(=O)Nc1cc(Cl)ccc1Cl (configuration not stated) | 0.7 | -0.9 | -2.7 | 2.7 | 5.5 | -7.3
COc1cc(N=Nc2ccccc2C(=O)O)ccc1O | 0.0 | -0.7 | -0.8 | -0.8 | 5.0 | 5.4
CC(=O)N1c2ccc(C)cc2Sc2c1ccc1ccccc21 | · | · | -10.3 | 29.9* | 25.4 | ·
